# Shown are actives, neighbours in structure and some others; about 19% of the full set was active somewhere.
# BCR signal inh – chronic active BCR signaling inhibition | ABC-DLBCL IkBa-CBG/CBR reporter, luminescence ratio, 4 h | 340,000 compounds, 0.05% hits | Potency, µM (top dose mostly 46.1 µM), most hits filed as inhibitors; active = well fitted inhibition curve with a large enough effect in the signal ratio, with a control signal flat, not every such curve was filed as active; inconclusive = small, poorly fitted or top-dose-only effect, or effect the other way, or a change in a side signal; the % refers to the signal ratio
#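 TMD8 human ABC-DLBCL cells with doxycycline-inducible IκBα–green luciferase fusion and unfused red luciferase, in 0.5% FBS medium; compounds up to 46 uM, 4 h at 37C. Green/red luminescence ratio, filter-overlap corrected, fitted to concentration-response curves.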
# MCF10A rerep – DNA re-replication induction in MCF 10a cells. MCF 10A DNA re-replication, Hoechst nuclear intensity, 48 h. Potency, µM (titrated, usually from 46.1 µM), usual class: activators. 350,000 compounds, 2.9% hits; note: nearly all actives have a fitted effect of over 50% in size
# DT40 TDP1 no CPT – qHTS for Inhibitors of human tyrosyl-DNA phosphodiesterase 1 (TDP1): qHTS in cells in absence of CPT; Potency, µM (series often up to 46.2 µM), hits mostly inhibitors; DT40 Tdp1-/- hTDP1 cells, no CPT, ATP luminescence, 48 h; 420,000 compounds, 15% hits; note: nearly all actives have a fitted effect of over 55% in size
#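 Growth kinetics read by CellTiter-Glo luminescence after ≥48 hr at 37 °C. Cells: DT40 Tdp1-/- stably carrying human TDP1, 400 per well, compound exposure in the absence of CPT (DMSO vehicle).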
# DT40 TDP1 CPT – growth inhibition of DT40 Tdp1-/-;hTDP1 cells with camptothecin (screen for TDP1 inhibitors); chicken DT40 Tdp1-/-;hTDP1 cells + 20 nM CPT, ATP luminescence, 48 h; AID 686979; 420,000 compounds, 12% hits; Potency, µM (series often up to 46.2 µM), most hits filed as inhibitors; note: nearly all actives have a fitted effect of over 55% in size
#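 Cell growth measured by CellTiter-Glo luminescence after a minimum 48 h, 37 C compound exposure with 20 nM CPT in Tdp1-knockout DT40 cells stably expressing hTDP1, seeded 400/well; qHTS titration format.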
# SW480 rereplic – inducers of DNA re-replication in SW480 colon cancer cells. SW480 DNA re-replication, Hoechst DNA content imaging, 48 h. Potency, µM (highest dose often 46.1 µM), actives largely listed as activators. 340,000 compounds, 1.8% hits. AID 624297; note: nearly all actives have a fitted effect of over 55% in size
#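 First, 250 cells per well were seeded. Next, compound or vehicle (23 nL) was pinned in, plates sat 48 hr at 37 C. Finally Hoechst was added for 40 min before fluorescence scanning.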
# IL-1B inflam inh – inflammasome signaling inhibition, IL-1 beta readout | THP-1 LPS/ATP IL-1B secretion, AlphaLISA, 16 h; active compounds read low | activity change, % at 57.5 µM | 360,000 compounds, 4.7% hits | AID 743279; in the data active = activity change below about -50%; inconclusive = mostly about -30% to -49%
#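 Secreted IL-1B measured by AlphaLISA bead assay after 16 h compound exposure of THP-1 cells; compounds (final up to 57.5 uM) added 1 h before LPS (250 ng/mL) and ATP (1.25 mM) stimulation; lower signal means less secretion.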
# Numbers stand for hits; n = inactive; u = inconclusive; x = no result shown. Unless noted, calls come from the whole dose curve; as a rule, active = well fitted curve in the direction sought with a large enough effect; inconclusive = small, poorly fitted or top-dose-only effect, or another doubt; inactive = no such curve, though single readings can be large; an effect the other way counts as inactive or inconclusive.
SMILES,BCR signal inh,MCF10A rerep,DT40 TDP1 no CPT,DT40 TDP1 CPT,SW480 rereplic,IL-1B inflam inh
CC(C)N(Cc1ccccc1)C(=O)CN1c2cccc3cccc(c23)S1(=O)=O,n,n,u,u,n,n
O=C(CSc1nc(-c2ccccc2)cc(C(F)(F)F)n1)NCc1cccs1,n,6.5µM,n,n,n,n
COc1ccc(NC(=O)N2CCN(S(=O)(=O)c3ccc4c(ccn4C)c3)CC2)cc1OC,x,x,n,n,x,x
O=C(Nc1cccs1)Nc1c(F)cc(F)cc1Br,n,n,23µM,7.3µM,n,n
COc1ccc(CCNC(=O)C2CCN(Cc3nc(-c4cccc(Cl)c4)oc3C)CC2)cc1OC,n,n,20.6µM,18.4µM,n,n
Cc1nn(C(=O)c2ccc(Cl)cc2)c(C)c1S(=O)(=O)N1CCCCCC1,x,x,n,n,x,x
COCCCNC(=O)CSc1nc2c(sc3ccccc32)c(=O)n1CCc1ccc(OC)c(OC)c1,n,x,5.2µM,u,x,x
COCCn1c(SCc2cccc(F)c2)nc2cc(C(=O)OC)ccc2c1=O,n,n,u,20.6µM,n,n
CCc1ccc(OCC(=O)c2c(O)c3ccccc3oc2=O)cc1,u,u,23µM,u,n,n
CCc1nc2ccc(C(=O)NCCCN3CCCC3=O)cn2c1N(C)C(=O)c1cccc(OC)c1,x,x,n,n,x,n
O=C(CN1C(=O)C2(SCC(=O)N2c2ccc(F)cc2)c2ccccc21)NC1CCCCC1 (stereo unspecified),x,x,n,n,x,x
CCOc1ccc(NC(=O)C2CCN(S(C)(=O)=O)CC2)cc1,n,0.92µM,n,u,u,n
CCN1CCN(C(=O)c2ccc(Cl)c(S(=O)(=O)N3CCCCC3)c2)CC1,n,n,n,u,n,n
CSc1ccccc1C(=O)NCC(c1ccco1)N1CCCCC1 (stereo unspecified),n,n,n,n,n,n
Cc1ccc(-c2nnc(-c3ccc4ccccc4c3)o2)cc1,x,6.5µM,u,u,u,n
COc1cc(/C=C/C(=O)OCC(=O)Nc2ccc(C)c(S(=O)(=O)N3CCCCC3)c2)ccc1O,n,u,26µM,u,n,n
COc1ccc(-c2oc(NC(=O)CSc3ncn[nH]3)c(C#N)c2-c2ccc(OC)cc2)cc1,u,14µM,u,13µM,35µM,n
CCOc1ccc(CCNC(=O)CCC(=O)N2CCOc3ccccc32)cc1OCC,u,n,u,n,n,n
O=C1C(=C2CCc3ccccc32)Cc2ccccc21,x,n,u,u,n,n
O=C(NN=Cc1ccccc1O)c1cccc([N+](=O)[O-])c1,x,n,0.16µM,0.82µM,0.58µM,n
Cc1ccc(NC(=S)N/N=C/c2c(Cl)cccc2Cl)c(C)c1,u,1.5µM,1.5µM,1.3µM,1.3µM,n
COc1ccc(-c2noc(CSc3nc(N)cc(=O)[nH]3)n2)cc1,u,u,18µM,16µM,n,n
Cc1ccc2oc(C(=O)N(C)CCC(O)c3ccccc3)c(C)c2c1 (stereo unspecified),u,n,u,u,n,n
Cc1cc(Cl)c2oc(C(=O)N(C)Cc3nccn3C)c(C)c2c1,n,n,7.3µM,16µM,n,n
CCOC(=O)c1sc(NC(=S)NC(=O)C2CCCC2)cc1C,n,n,16µM,u,n,n
SMILES,BCR signal inh,MCF10A rerep,DT40 TDP1 no CPT,DT40 TDP1 CPT,SW480 rereplic,IL-1B inflam inh
COCCn1c(SCc2ccc(OC)c(F)c2)nc2ccccc2c1=O,n,n,20.6µM,16.4µM,n,u
O=C(NC1CCCC1)c1cc(-c2ccc(Cl)cc2)on1,u,n,n,n,n,n
CC[C@H](C)[C@@H](NC(=O)O[C@@H]1C(=O)c2cc(Br)ccc2O[C@H]1c1cccc(OC)c1)C(=O)OC,u,u,u,u,n,n
CC(=O)c1ccccc1OCC(O)CN1CCN(c2ccccn2)CC1 (stereo unspecified),n,n,n,n,u,n
CCn1c(SCC(=O)N(C)Cc2ccc(OC)c(F)c2)nc2cc(S(N)(=O)=O)ccc21,n,n,n,n,n,n
Nc1nc(SCC(=O)Nc2cc(Cl)c(Cl)cc2Cl)n[nH]1,u,n,u,n,n,-52
O=[N+]([O-])c1cccc(COc2ccccc2CN2CCCC2)c1,x,n,n,n,n,n
O=C(c1cc(COc2ccc(-n3cncn3)cc2)on1)N1CCCC1,x,n,n,n,n,n
CCC(CC)C(=O)N(C)c1c(C)nc2c(OCc3ccccc3C)cccn12,x,x,7.3µM,6.5µM,x,n
COc1cccc(CNC(=O)c2ccc(NC(=O)N3CCCCc4ccccc43)cc2)c1OC,x,x,16µM,u,x,x
O=c1[nH]c2cc3ccccc3cc2nc1-c1nnnn1C1CCCC1,x,x,3.66µM,5.17µM,x,n
CS(=O)(=O)N(CC(=O)Nc1ccc(Br)cc1)c1ccccc1Br,n,x,x,x,x,x
COc1ccc(C(=O)c2sc3nc(C)cc(-c4cccs4)c3c2N)cc1,n,u,u,u,21µM,u
O=C(NCCCCCCCN1CCCCCCC1)C(C1CCCCC1)C1CCCCC1,x,n,14.6µM,13µM,u,-81.6
COc1ccc(NC(=O)c2c(C)oc3ccc(O)c(CN4CCN(Cc5ccccc5)CC4)c23)cc1Cl,x,x,14.6µM,18.4µM,x,x
CC1(C(=O)Nc2ccc3[nH]ncc3c2)CCN1C(=O)CCc1ccccc1 (stereo unspecified),x,x,u,u,x,n
O=C(NCC(c1ccco1)N1CCCC1)c1cn(-c2ccccc2)nc1-c1ccc(F)cc1 (stereo unspecified),n,21µM,10µM,16µM,u,n
CN(Cc1ccc(F)cc1)C(=O)CN1CCN(S(=O)(=O)c2ccc3c(c2)OCCCO3)CC1,x,x,u,n,x,n
COc1ccc(/C=C/C=N/NC(=O)COc2ccc(OC)cc2)cc1,n,u,n,n,n,n
COc1ccc(NC(=O)c2sc3nc(C)nc(N4CCN(c5ccccn5)CC4)c3c2C)cc1Cl,n,u,21µM,u,n,x
CCOc1ccc(C(C)=O)cc1CSc1nc(C)cc(C)n1,n,n,n,u,n,n
CCCCNC(=O)Nc1ccc2c(c1)N(C)C(=O)c1ccccc1S2,n,n,16.4µM,u,n,n
Cc1ccc(-c2nnc(Nc3ccc(Cl)cc3)c3ccccc23)cc1S(=O)(=O)N1CCOCC1,x,x,3.66µM,13µM,x,x
COc1ccc(NC(=O)c2ccccc2Oc2ccccc2)c(OC)c1,n,26µM,n,n,n,n
COc1cccc(N=C(N)N=C(N)N)c1,n,n,n,n,n,n
Cc1cc(C(C)(C)C)oc1C(=O)N(CC(=O)NC1CCCC1)Cc1ccccc1,n,u,13µM,14.6µM,n,n
